# This is a sample that favours compounds with a hit; in the whole collection about 4% have one here.
# Mtb FBA inh: Mtb fructose-bisphosphate aldolase inhibition; P9WQA3; purified M. tuberculosis FBA, fluorescence read-out; inhibition, % at 1 µM; 360,000 tested, 2.3% active; AID 588726;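 also: 0% = vehicle and 100% = reference inhibitor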
# GDH-TPI counter-1: GDH-TPI coupled enzyme inhibition counter-screen. AID 588335. GDH-TPI coupled enzyme counterscreen, NADH absorbance. inhibition, % at 4.8 µM. 360,000 tested, 1.2% active; in the data active = inhibition above about 30%;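 also: 0% = DMSO wells and 100% = wells lacking the enzyme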
# Mtb betalactam: beta-lactam sensitization of Mtb H37Rv. inhibition, % at 25 µM. M. tuberculosis H37Rv growth with meropenem, percent inhibition. 330,000 tested, 0.27% active. AID 434955; call rule not given here;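 also: growth measured after seven days incubation then overnight dye step; 0% = bacteria only wells and 100% = bacteria with antibiotic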
# Rv3671c protease: Rv3671c (M. tuberculosis) protease inhibition | P9WHR9 | inhibition, % at 5.96 µM | 320,000 tested, 0.048% active; in the data active = inhibition above about 38%;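 also: extracellular domain of Rv3671c used as enzyme; 0% = enzyme with DMSO and 100% = no enzyme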
# RecA intein inh: Mtb RecA intein splicing inhibition; P9WHJ3; cell-free RecA intein splicing, fluorescence; inhibition, % (no concentration beside the values); 290,000 tested, 0.75% active; AID 2221; in the data active = inhibition above about 30%;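 also: 0% = vehicle wells and 100% = reference inhibitor control wells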
# UGM FP inh: blocks M. tuberculosis UGM enzyme. purified UGM, fluorescence polarization probe displacement. inhibition, % at 10 µM. 320,000 tested, 0.06% active. AID 504406; in the data active = inhibition above about 10%, passing the limit was not always enough
# Target sequence (P9WIQ1 whole entry, looked up): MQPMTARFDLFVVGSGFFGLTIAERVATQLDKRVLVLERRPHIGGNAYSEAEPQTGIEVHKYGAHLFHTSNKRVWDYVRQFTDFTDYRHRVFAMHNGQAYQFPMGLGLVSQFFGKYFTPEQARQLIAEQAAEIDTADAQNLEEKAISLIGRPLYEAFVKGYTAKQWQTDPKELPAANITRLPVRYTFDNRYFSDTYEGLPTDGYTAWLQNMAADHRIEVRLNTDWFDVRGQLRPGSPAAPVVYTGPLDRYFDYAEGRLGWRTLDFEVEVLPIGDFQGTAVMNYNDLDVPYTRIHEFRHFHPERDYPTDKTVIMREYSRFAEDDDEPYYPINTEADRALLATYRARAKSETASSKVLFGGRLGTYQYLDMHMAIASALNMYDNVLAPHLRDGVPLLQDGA
# Mtb FBA confirm: Mtb FBA inhibition, confirmed | shares compounds with Mtb FBA inh | inhibition, % at 1 µM | 5,600 tested, 78% active | purified M. tuberculosis FBA, fluorescence read-out;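 also: 0% = vehicle wells and 100% = reference inhibitor wells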
# GDH-TPI counter-2: counter-screen for M. tuberculosis FBA inhibitors: GDH-TPI coupled enzyme inhibition; shares compounds with Mtb FBA inh; GDH-TPI coupled enzyme counterscreen, fluorescence; inhibition, % at 1 µM; 5,600 tested, 81% active; AID 652141; in the data active = inhibition above about 10%
# Active calls of the source: *; ? = inconclusive; / = not tested or not shown; + = active, no number. Rule as the data show it, unless noted: active = inhibition above about 27%; inactive = the rest.
SMILES,Mtb FBA inh,GDH-TPI counter-1,Mtb betalactam,Rv3671c protease,RecA intein inh,UGM FP inh,Mtb FBA confirm,GDH-TPI counter-2
COC(=O)c1ccc(C(=O)OC)c(NC(=O)/C=C/C(=O)O)c1,57*,0,-2,-9,-4,2,52*,50*
CCCN1CCN(CCCNC(=O)c2cc3c(=O)[nH]c4ccc(C)cc4c3s2)CC1,53*,6,-7,1,-3,-5,91*,93*
COc1ccc(NC(=O)c2cccc(N3C(=O)C4CC=C(C)CC4C3=O)c2)c(OC)c1 (configuration not stated),-2,5,1,2,-4,1,/,/
CN1CCN(C(=O)c2cc3c(ccc4ccccc43)oc2=O)CC1,54*,12,-11,3,-65,4,45*,31*
COc1ccc(OC)c2c1CCC2=O,30*,9,-14,4,0,0,71*,51*
COc1ccc(-c2coc3cc(O)c(OC)cc3c2=O)cc1,44*,34*,-8,-2,/,5,84*,54*
O=C(O)c1ccc(CSc2nnc(COc3ccc(Cl)cc3Cl)o2)cc1,0,5,11,-6,6,2,/,/
CCOc1cc(S(=O)(=O)NCc2ccco2)c(OCC)cc1-n1cnnn1,30*,8,-3,-10,-3,-1,63*,45*
Cc1occc1C(=O)N1CCN(S(C)(=O)=O)CC1,2,2,-3,-3,-1,2,/,/
CC(C)=C1C2CCC1C1C(=O)N(c3nccs3)C(=O)C21 (configuration not stated),0,-4,-2,-1,2,-2,/,/
COc1ccccc1/C=C/C=N/NC(=O)Cc1cccn1C,78*,51*,8,4,0,0,+,+
CCN1CCN(CC(=O)N2c3ccccc3Sc3ccccc32)CC1,4,5,0,5,-1,0,/,/
O=C(Cc1ccc(Cl)cc1)Nc1cccc(-c2nnc(-c3ccco3)o2)c1,8,20,?,-26,-1,2,/,/
CCn1ncc(Cl)c1C(=O)Nc1ccc2c(c1)CCC2,-1,-2,?,-6,/,-2,/,/
O=c1[nH]c2ccccc2nc1-c1ccccc1,45*,31*,-9,-10,-4,8,79*,76*
CCOC(=O)N1CCN(C(=O)COC(=O)C2CCN(S(=O)(=O)c3c(C)c(C)cc(C)c3C)CC2)CC1,-2,-10,-8,11,-3,1,/,/
Cc1ccc(C(=O)C(C)OC(=O)Cn2[nH]c(=O)c3ccccc3c2=O)cc1 (configuration not stated),0,4,-4,7,2,0,/,/
COc1ccc2oc(C(=O)NC(C)(C)C)c(C)c2c1,13,2,64,-1,-2,-1,/,/
Cc1cc(C(O)c2ncc(-c3cccc4ccccc34)[nH]2)ccc1F (configuration not stated),40*,3,/,/,/,/,56*,41*
c1ccc(-c2nc3ccccn3c2-c2ccccc2)cc1,29*,16,-4,5,14,2,0,-3
CCOc1ccc(C2SCC(=O)N2c2c(C)n(C)n(-c3ccccc3)c2=O)cc1 (configuration not stated),96*,0,-17,2,0,-3,3,-4
CCCCNc1ccc2nsnc2c1[N+](=O)[O-],-7,14,-1,-9,0,3,/,/
CCCN(CC(=O)Nc1ccc(Cl)cc1Cl)C(=O)/C=C/c1cc(OC)ccc1OC,28*,7,5,-4,-13,-3,9,3
O=C1c2cccnc2C(=O)N1Cc1ccc(F)cc1,1,4,-12,-4,-2,4,/,/
O=C1c2ccccc2NC(c2ccc(F)cc2)N1Cc1ccccc1 (configuration not stated),57*,7,-2,-3,0,2,79*,55*
CCOc1ccc(NC(=O)CN(C)C(=O)c2cc(-c3ccco3)nc3ccccc23)cc1OCC,62*,15,/,/,/,/,+,+
CCOC(=O)Nc1nnc(-c2ccc(OC)c(OC)c2)s1,62*,12,23,5,2,0,72*,58*
Cn1nc(C(F)(F)F)cc1Oc1ncc(C(F)(F)F)cc1Cl,-1,-2,-5,2,-5,-1,/,/
COC(=O)C1(C)NC(=O)c2ccccc2N1 (configuration not stated),30*,0,2,1,0,-3,39*,42*
